Screens: PubChem, National Center for Advancing Translational Sciences (NCATS)
A selection: hits, their analogues and other compounds. The true share with any hit is near 6.9%.
Giardia kill = Giardia lamblia killing; Giardia lamblia trophozoite viability; AID 540267; 340,000 compounds, 0.15% hits; activity change, % at 7.66 µM, hits read low; in the data active means activity change below about -80%; inconclusive means between about -30% and that limit;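 further: parasites exposed to compound for two days anaerobically before the ATP read; on the % scale 0 is the no-effect control and ±100 the full control effect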
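Trophozoite viability was measured as ATP-dependent luminescence, read 15-30 min after reagent addition. Before that, parasites at 100 cells/well were exposed to compounds for 48 h, anaerobically, at 37 deg C.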
KB-V1 cytotox = KB-V1 MDR subline cytotoxicity; KB-V1 MDR cells viability, CellTiter-Glo, 72 h; Potency, µM (titrated, usually from 46.1 µM), usual class: cytotoxic; 400,000 compounds, 3.4% hits; further: potency means the concentration at half of the fitted maximal effect; on the % scale 0 is the no-effect control and ±100 the full control effect; nearly all actives have a fitted effect of over 60% in size
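Potencies derive from concentration-effect curves fitted to normalized luminescence (CellTiter-Glo) of KB-V1 cells treated for 72 h at 37 degrees C in phenol-red-free DMEM containing 10% FBS.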
SW480 rerep = DNA re-replication induction in SW480 cells; SW480 DNA re-replication, Hoechst DNA content imaging, 48 h; Potency, µM (series often up to 46.1 µM), inactives show top-dose re-replication activation, hits mostly activators; 340,000 compounds, 1.8% hits; further: potency means the concentration at half of the fitted maximal effect; % of control where 0% means no effect; nearly all actives have a fitted effect of over 55% in size
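Image-based read-out: total Hoechst fluorescence of nuclei (405 nm excitation, 500-530 nm emission), with hits raising the fraction of high-intensity nuclei. SW480 colon cells incubated 48 hr with compounds at 37 C.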
S-ASM inh = inhibitors of human secretory acid sphingomyelinase | P17405 | placental ASM, HMU-PC fluorogenic substrate, 60 min | Potency, µM (titrated, usually from 57.5 µM), inactives show top-dose activity change, negative = inhibition, usual class: inhibitors | 340,000 compounds, 0.006% hits | AID 504937; further: potency means the concentration at half of the fitted maximal effect
Target sequence (P17405 47-631 limits assumed): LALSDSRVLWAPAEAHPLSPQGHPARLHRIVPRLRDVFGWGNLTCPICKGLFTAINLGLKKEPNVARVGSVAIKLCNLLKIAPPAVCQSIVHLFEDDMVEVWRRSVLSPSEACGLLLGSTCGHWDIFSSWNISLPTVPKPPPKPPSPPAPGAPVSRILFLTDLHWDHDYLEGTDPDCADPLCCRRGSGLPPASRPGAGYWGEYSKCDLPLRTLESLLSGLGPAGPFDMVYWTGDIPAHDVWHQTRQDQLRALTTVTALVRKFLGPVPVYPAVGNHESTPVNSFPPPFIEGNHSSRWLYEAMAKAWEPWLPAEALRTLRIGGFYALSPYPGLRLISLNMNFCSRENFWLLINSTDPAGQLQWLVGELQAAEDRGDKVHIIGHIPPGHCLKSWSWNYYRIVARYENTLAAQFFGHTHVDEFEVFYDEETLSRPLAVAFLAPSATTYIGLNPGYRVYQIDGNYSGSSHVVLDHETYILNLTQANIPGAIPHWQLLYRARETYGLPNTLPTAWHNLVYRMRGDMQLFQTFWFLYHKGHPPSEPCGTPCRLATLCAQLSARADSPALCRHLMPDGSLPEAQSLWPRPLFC
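Steps: dispense placental human ASM, pin compound, wait 10 min at room temperature, add HMU-PC0 substrate at 9 uM final, incubate 60 min at 37 °C, add stop solution raising pH to 10, read fluorescence.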
KB-3-1 tox = KB-3-1 parental cell cytotoxicity. 400,000 compounds, 1.4% hits. Potency, µM (series often up to 46.1 µM), most hits filed as cytotoxic. KB-3-1 viability, CellTiter-Glo ATP luminescence, 72 h. AID 1347075; further: potency means the concentration at half of the fitted maximal effect; on the % scale 0 is the no-effect control and ±100 the full control effect; nearly all actives have a fitted effect of over 60% in size
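Screening of KB-3-1 cells (DMEM, 10% FBS, phenol-red free) ran from lowest to highest compound concentration; after 72 h at 37 °C viability was read luminescently and curves fitted.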
MCF10A rereplic = DNA re-replication induction in MCF 10a cells; MCF 10A DNA re-replication, Hoechst nuclear intensity, 48 h; Potency, µM (doses to about 46.1 µM), without a hit: at the highest dose activity, positive = re-replication, usual class: activators; 350,000 compounds, 2.9% hits; further: potency means the concentration at half of the fitted maximal effect; % of control where 0% means no effect; nearly all actives have a fitted effect of over 50% in size
Starred values were filed as active, the others as inactive; i = inactive; ? = inconclusive; . = no result given; ! = repeats disagree; [ ] = remark or other dose. Unless noted, the call rests on the fitted dose curve; in most records, active means well fitted curve in the direction sought with a large enough effect; inconclusive means small, poorly fitted or top-dose-only effect, or another doubt; inactive means no such curve, though single readings can be large; an effect the other way counts as inactive or inconclusive.

SMILES | Giardia kill | KB-V1 cytotox | SW480 rerep | S-ASM inh | KB-3-1 tox | MCF10A rereplic
CC1=CC(C)(C)N(C(=O)CSc2nnc(-c3ccc(C)cc3)o2)c2ccc(C)cc21 | 6 | 8.2µM* | 16% | -9% | ? | ?
COc1ccc(C)cc1NC(=O)c1cnc2scc(C)n2c1=O | 4 | i | ? | 241% | i | 23µM*
CCCc1cc(-c2n[nH]c(C)c2-c2ccc(C(=O)OCC)o2)c(O)cc1O | 4 | i | 1% | -13% | i | 0%
COc1ccc2c(c1)[nH]c(=O)c1sc3ccccc3c12 | 9 | i | 3% | 103% | i | 13µM*
Cc1nc(SCCc2ccccc2)[nH]c(=O)c1C | -3 | 3.3µM* | ? | -1% | 3.3µM* | -5%
COc1ccc(OC)c(-n2c3c(cc(-c4nc(-c5ccc(Cl)cc5)cs4)c2=O)C(=O)CC(C)(C)C3)c1 | . | i | . | . | i | .
CC1(C(=O)NCc2ccccc2Br)CCN1Cc1ccccc1OC(F)F (configuration not stated) | . | 23µM* | . | . | i | .
O=C(Cn1cnc([N+](=O)[O-])c1)Nc1ccccc1C(F)(F)F | -15 | ? | 8% | 2% | i | 6%
COc1ccccc1CNc1nc2nc(C)c(Cl)c(C)n2n1 | . | i | . | . | i | .
Cc1ccc2cc(CN(CCCN3CCOCC3)C(c3nnnn3Cc3ccco3)C(C)C)c(=O)[nH]c2c1C (configuration not stated) | -6 | i | 21µM* | -4% | i | ?
Cc1c(C2=CCN(S(=O)(=O)c3cccc(Cl)c3)CC2)c2ccccc2n1CC(=O)N1CCCC1 | -2 | . | . | . | . | .
CCN(CC)CCNC(=O)/C(=C/c1cn(C)c2ccccc12)NC(=O)c1ccc(OC)c(OC)c1 | -24 | i | -7% | 2% | i | -1%
CCOc1ccc(CNC(=O)c2cc3c(=O)oc4ccc(C)cc4c3s2)cc1 | . | i | . | . | i | .
O=C(Cn1cc(S(=O)(=O)N2CCCC2)c(S(=O)(=O)N2CCCC2)c1)Nc1ccccc1 | . | i | . | . | ? | .
O=C(O)c1ccccc1SC1=NS(=O)(=O)c2ccccc21 | . | ? | . | . | i | .
COc1ccc(N2CCN(Cc3nc4c(c(=O)n(C)c(=O)n4C)n3C(C)C)CC2)cc1 | . | i | . | . | 16µM* | .
Nc1ncnc2c1ncn2C1O[C@H](CO)[C@@H](O)[C@@H]1O (some centres not stated) | ? | i | -30% | 0% | i | -23%
Cc1ccc(OCC(=O)N/N=C\c2ccc(C)o2)c([N+](=O)[O-])c1 | 8 | i | -19% | -2% | i | -34%
O=C(/C=C/c1ccco1)Nc1nnc(-c2ccco2)s1 | 3 | ? | ? | -3% | ? | 5.8µM*
C=C1c2nc3ccccc3n2C=C(c2ccc(C)cc2)N1c1ccccc1 | -7 | ? | ? | 167% | 16µM* | 4.6µM*
O=C(N/N=C/c1ccc(Br)cc1)c1ccccc1-n1cccc1 | 4 | 15µM* | 13µM* | -14% | ? | ?
O=C(CN(C(=O)c1ccc(Cl)cc1)C1CCCCC1)Nc1ccc(Cl)c([N+](=O)[O-])c1 | 9 | 15µM* | ? | . | i | 7%
CCN1CC=C2C(C#N)=C(N)C(C#N)(C#N)C(c3cc(Cl)ccc3Cl)C2C1 (configuration not stated) | -7 | i | 8% | i | i | 16µM*
CCn1c(SCc2ccccc2Cl)nc(=O)c2c(C(=O)OC)cc(C3CC3)nc21 | . | i | . | . | i | .
CC(C)C(NC(=O)CSCc1ccc([N+](=O)[O-])cc1)C(C)C | 2 | 18µM* | -1% | 4% | i | ?
SMILES | Giardia kill | KB-V1 cytotox | SW480 rerep | S-ASM inh | KB-3-1 tox | MCF10A rereplic
COc1ccc(C2CC(c3ccccc3)=NN2c2ccc(/C=N/NC(=O)c3ccncc3)cc2)cc1 (configuration not stated) | 16 | i | ? | 235% | ? | ?
CN1OC[C@@H]2CN[C@H](c3cccc(-c4ccccc4)c3)C[C@@H]21 | ? | i | 12%[9.22 µM] | 1% | i | 6%
COc1ccc(CNCc2ccco2)cc1OCc1ccccc1 | -5 | i | -2% | 5% | i | 2%
CCOc1ccc(C(C)=O)cc1COC(=O)c1cccnc1SC | 4 | i | -37% | -3% | i | -13%
Cc1c(NC(=O)c2cc(=O)c3cc(Cl)ccc3o2)c(=O)n(-c2ccccc2)n1C | . | i | . | . | i | .
CC(=O)c1ccc(NC(=O)/C(=C\c2ccc(F)cc2)NC(=O)c2ccco2)cc1 | 12 | i | -6% | -10% | i | 6%
Oc1c(CN2CCOCC2)cc(COCc2ccccc2)c2cccnc12 | -28 | ? | 3.7µM* | -1% | ? | ?
Cc1ccc(S(=O)(=O)Nc2ccccc2CNc2ncc(Br)cc2Br)cc1 | 3 | 2.9µM* | ? | -1% | ? | -3%
Cn1c(CNC(=O)CSc2nc(-c3ccccc3F)nc3cc(=O)[nH]n23)nc2ccccc21 | . | ? | . | . | i | .
CCc1ccc(NC(=S)NC2CC3CCCC(C2)N3Cc2cccs2)cc1 (configuration not stated) | -14 | 18µM* | 15µM* | -1% | i | 0%
COc1ccc(-c2cc(C(F)(F)F)n3nc(C(=O)Nc4cc(Cl)cc(Cl)c4)cc3n2)cc1 | . | i | . | . | i | .
Cc1ccc(Cc2c(C3CCCCC3)nc3ccc(C)cn23)cc1 | . | i | . | . | i | .
NS(=O)(=O)c1cc2c(cc1C(F)(F)F)N[C@H](Cc1ccccc1)NS2(=O)=O | . | . | -3%[20.6 µM] | . | . | -1%[20.6 µM]
N#CC1c2ccccc2C=CN1C(=O)c1ccccc1 (configuration not stated) | 2 | i | ? | -1% | i | -4%
CCOC(=O)c1ccc(NC(=O)COc2ccc(CNCCO)cc2OCC)cc1 | -1 | i | -1% | 0% | i | 0%
CCOc1ccc(CCNC(=O)c2ccc(C)c(S(=O)(=O)N3CCOCC3)c2)cc1OCC | ? | 21µM* | -5% | 4% | ? | 0%
CC(C)N1CCN(Cc2ccc(OC3CCCC3)cc2)CC1CCO (configuration not stated) | 9 | i | 3% | -1% | i | 4.6µM*
CCOc1cc(C(=S)N2CCCCC2)ccc1OS(=O)(=O)c1ccc(Br)cc1 | 6 | 4.1µM* | 8% | -3% | ? | ?
O=c1[nH]c(-c2ccco2)nc2sc3c(c12)CCCC3 | 7 | 18µM* | 1% | -2% | i | -6%
CC(C)(C)c1cc(C(=O)NNc2ccc(OC(F)(F)F)cc2)n(Cc2ccccc2)n1 | -9 | ? | -35% | -3% | i | 18µM*
